Assay [1] in a line: qHTS assay to identify small molecule antagonists of the sonic hedgehog signaling (Shh) pathway (AID 1259369). Further: nearly all actives have a fitted effect of over 45% in size. Further: potency means the concentration at half of the fitted maximal effect. An outline of the steps:
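Read-out is luminescence from a firefly luciferase gene controlled by the Gli1 response element, in 3T3Gli1-Luc cells pre-incubated 4hr then exposed to compounds and conditioned medium for 24hr.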

Assay [2] concerns the target Estrogen receptor beta (Homo sapiens) (UniProt Q92731). Put plainly: qHTS assay to identify small molecule antagonists of the estrogen receptor beta (ER-beta) signaling pathway (AID 1259378; active means well fitted inhibition curve with a large enough effect in the signal ratio in the repeat runs, not every such curve was filed as active; the % refers to the signal ratio; further: potency means the concentration at half of the fitted maximal effect). The method, boiled down: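 Antagonist mode: compounds added to beta-lactamase reporter HEK293T ER-beta-UAS cells stimulated with E2 (1nM final), 16 hr at 37C. LiveBLAzer B/G FRET substrate, 2 hours room temperature, fluorescence read-out.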
On the technique in general: In qHTS, concentration-response curves come from the screen itself.

Assay [3] is described as follows: qHTS assay to identify small molecule agonists of the androgen receptor (AR) signaling pathway in the presence of an antagonist - cell viability counter screen (AID 1259379; active means well fitted curve in the direction sought with a large enough effect in the repeat runs; an effect the other way counts as inactive or inconclusive; further: nearly all actives have a fitted effect of over 25% in size; further: potency means the concentration at half of the fitted maximal effect). The method, boiled down: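 Each compound was tested at 15 concentrations on MDA-kb2 cells in the presence of 3.0uM nilutamide. Viability was measured by CellTiter-Fluor fluorescence after a 16 hr incubation at 37C in a CO2-free atmosphere.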

Assay [4] can be described thus: qHTS assay to identify small molecule agonists of the estrogen receptor beta (ER-beta) signaling pathway - cell viability counter screen (AID 1259380; active means well fitted curve in the direction sought with a large enough effect in the repeat runs; an effect the other way counts as inactive or inconclusive; further: nearly all actives have a fitted effect of over 30% in size; further: potency means the concentration at half of the fitted maximal effect). The method, boiled down:
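Compounds dissolved in DMSO were pin-transferred onto ER-beta-UAS-bla HEK293T cells that had settled 6 hr, and exposure ran 16 hr at 37C. Following the reporter read, CellTiter-Glo luminescence after 30 min at room temperature indicated cytotoxicity.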

Assay [5] deals with Androgen receptor (Homo sapiens) (UniProt P10275). Put plainly: qHTS assay to identify small molecule agonists of the androgen receptor (AR) signaling pathway in the presence of an antagonist (AID 1259381). Further: nearly all actives have a fitted effect of over 15% in size. Further: potency means the concentration at half of the fitted maximal effect. An outline of the steps:
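Plated MDA-kb2 cells (3,000/well) were pre-incubated 5hr, given nilutamide (3.0uM final) or buffer, then dosed with compounds in DMSO at 15 concentrations. Luciferase activity was quantified by luminescence after 16hr at 37C.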

Assay [6] addresses Estrogen receptor (Homo sapiens) (UniProt P03372). Put plainly: qHTS assay to identify small molecule agonists of the estrogen receptor alpha (ER-alpha) signaling pathway in the presence of an antagonist (AID 1259383). Further: top concentration of the series differs between compounds; nearly all actives have a fitted effect of over 15% in size. The method, boiled down: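 Luminescent ERE-luciferase reporter, VM7Luc4E2 cells (endogenous ER-alpha); 10.0nM ICI-182,780 final; 15-point compound titration; 22hr at 37C; ONE-Glo, 30min RT.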

Assay [7] is described as follows: qHTS assay to identify small molecule agonists of the estrogen receptor alpha (ER-alpha) signaling pathway in the presence of an antagonist - cell viability counter screen (AID 1259386; active means well fitted curve in the direction sought with a large enough effect in the repeat runs; an effect the other way counts as inactive or inconclusive;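 further: cells exposed to compounds for 22 h at 37 °C before the viability read; nearly all actives have a fitted effect of over 30% in size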; further: potency means the concentration at half of the fitted maximal effect). The method, boiled down:
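Using estrogen-depleted VM7Luc4E2 cells, the 15-concentration compound series was applied together with 10.0nM ICI-182,780 and incubated 22hr at 37C/5% CO2. Cell viability was then scored by CellTiter-Fluor.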

Assay [8] concerns the target Progesterone receptor (Homo sapiens) (UniProt P06401). Put plainly: qHTS assay to identify small molecule agonists of the progesterone receptor (PR) signaling pathway (AID 1346784). Further: nearly all actives have a fitted effect of over 30% in size. The method, boiled down: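 Compounds were tested for PR agonism in HEK 293T cells bearing a beta-lactamase gene under UAS control. Treatment lasted 16 hr at 37C; signal came from fluorescence of a FRET substrate.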

The nature of assay [9]: qHTS assay to identify small molecule antagonists of the progesterone receptor (PR) signaling pathway - cell viability counter screen (AID 1346798; active means well fitted curve in the direction sought with a large enough effect in the repeat runs; an effect the other way counts as inactive or inconclusive; further: nearly all actives have a fitted effect of over 50% in size; further: potency means the concentration at half of the fitted maximal effect). An outline of the steps: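 Following a 4 hr attachment, PR-UAS-bla HEK293T cells in charcoal-stripped FBS medium were exposed to compounds with R5020 for 16 hr; CellTiter-Glo was added and luminescence read after 30 min at room temperature.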

The nature of assay [10]: qHTS assay to identify small molecule agonists of the progesterone receptor (PR) signaling pathway - cell viability counter screen (AID 1346799). Further: nearly all actives have a fitted effect of over 45% in size. Further: potency means the concentration at half of the fitted maximal effect. The method, boiled down:
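Here, 3,000 PR-UAS-bla HEK293T cells per well were treated with compounds for 16 hr after a 6 hr preincubation at 37C and 5% CO2; cell viability is the CellTiter-Glo luminescence signal.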

Assay [11] can be described thus: qHTS assay to identify small molecule antagonists of the TGF-beta/Smad signaling pathway - cell viability counter screen (AID 1346824; active means well fitted curve in the direction sought with a large enough effect in the repeat runs; an effect the other way counts as inactive or inconclusive; further: nearly all actives have a fitted effect of over 50% in size). An outline of the steps: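 Cytotoxicity counter-screen run in the same wells as the beta-lactamase Smad reporter read: CellTiter-Glo luminescence after 30 min at room temperature. HEK 293T SBE-bla cells had 5 hr compound exposure at 37 C with TGF-beta1 (0.25 ng/mL stock).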

Assay [12] is described as follows: qHTS assay to identify small molecule agonists of the TGF-beta/Smad signaling pathway - cell viability counter screen (AID 1346829; active means well fitted curve in the direction sought with a large enough effect in the repeat runs; an effect the other way counts as inactive or inconclusive; further: top concentration of the series differs between compounds; nearly all actives have a fitted effect of over 45% in size). The method, boiled down:
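Luminescence from CellTiter-Glo, read after a 30 min room-temperature incubation, gives cell viability of SBE-bla HEK 293T cells treated 5 hr with compounds at 37 C.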

Assay [13] can be described thus: qHTS assay to identify small molecule agonists of the TGF-beta/Smad signaling pathway (AID 1346859; active means well fitted activation curve with a large enough effect in the signal ratio in the repeat runs, not every such curve was filed as active; the % refers to the signal ratio; further: series mostly up to about 77 µM). An outline of the steps:
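Each well held 4,000 SBE-bla HEK 293T cells incubated overnight before compound addition; 5 hr later the cleavable FRET substrate went on for 2 hr at room temperature, and fluorescence was read at two emissions.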

Assay [14] concerns the target Thyrotropin-releasing hormone receptor (Homo sapiens) (UniProt P34981). Put plainly: qHTS assay to identify small molecule antagonists of the thyrotropin-releasing hormone receptor (TRHR) signaling pathway (AID 1346877; active means well fitted inhibition curve with a large enough effect in the repeat runs, not every such curve was filed as active; further: series mostly up to about 51 µM). An outline of the steps:
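Calcium signal in dye-loaded TRHR/HEK293 cells; compounds added 5 min before TRH (1 nM final); fluorescence monitored 3 min at 1 s steps.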

For assay [15] the target is unchanged. As to the kind of experiment: qHTS assay to identify small molecule agonists of the thyrotropin-releasing hormone receptor (TRHR) signaling pathway (AID 1346891). Further: series mostly up to about 58 µM. The method, boiled down:
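Screening of agonists relied on calcium signalling in HEK293 cells expressing human TRHR: dye loading 2 h at 37 °C preceded compound addition and a 3-min fluorescence time course.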

A short description of assay [16]: qHTS assay to identify small molecule antagonists of the estrogen receptor beta (ER-beta) signaling pathway - cell viability counter screen (AID 1259382; active means well fitted curve in the direction sought with a large enough effect in the repeat runs; an effect the other way counts as inactive or inconclusive; further: nearly all actives have a fitted effect of over 55% in size; further: potency means the concentration at half of the fitted maximal effect). The method, boiled down: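 CellTiter-Glo ATP luminescence measured after the LiveBLAzer read in the same wells; ER-beta-UAS-bla HEK293T cells, 16 hr compound treatment with 1nM 17-beta-estradiol agonist at 37C, 5% CO2.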

Assay [17] in a line: qHTS assay to identify small molecule agonists or antagonists of the thyroid stimulating hormone receptor (TSHR) signaling pathway - wild type cell line counter screen (AID 1259384). An outline of the steps:
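Counter screen in untransfected Hek293: compounds (15-point titration, triplicate) plus phosphodiesterase inhibitor Ro20-1724 added after 18 h plating; 30 min RT. Intracellular cAMP via competitive d2/cryptate immunoassay, 1 h incubation.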

Assay [18] concerns the target Thyrotropin receptor (Homo sapiens) (UniProt P16473). Put plainly: qHTS assay to identify small molecule antagonists of the thyroid stimulating hormone receptor (TSHR) signaling pathway (AID 1259385). Further: nearly all actives have a fitted effect of over 20% in size. Further: potency means the concentration at half of the fitted maximal effect. An outline of the steps: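 Antagonist mode: compound-treated TSHR-expressing HEK293 cells were stimulated with 1.5 ng/mL TSH (final) in presence of Ro20-1724 for 30 min at RT. HTRF cAMP detection after 1 h; each compound tested at 15 concentrations, triplicate.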

Assay [19] deals with Progesterone receptor (Homo sapiens) (UniProt P06401). Put plainly: qHTS assay to identify small molecule antagonists of the progesterone receptor (PR) signaling pathway (AID 1346795; active means well fitted inhibition curve with a large enough effect in the signal ratio in the repeat runs, not every such curve was filed as active; the % refers to the signal ratio; further: potency means the concentration at half of the fitted maximal effect). The method, boiled down: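 In HEK293T cells bearing the PR-UAS-bla reporter, compound effects on promegestone-driven (1 nM) beta-lactamase expression are assessed after 16 hr using a fluorescent FRET substrate incubated 2 hr at room temperature.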
Progesterone receptor (Homo sapiens), sequence (P06401 whole entry, looked up): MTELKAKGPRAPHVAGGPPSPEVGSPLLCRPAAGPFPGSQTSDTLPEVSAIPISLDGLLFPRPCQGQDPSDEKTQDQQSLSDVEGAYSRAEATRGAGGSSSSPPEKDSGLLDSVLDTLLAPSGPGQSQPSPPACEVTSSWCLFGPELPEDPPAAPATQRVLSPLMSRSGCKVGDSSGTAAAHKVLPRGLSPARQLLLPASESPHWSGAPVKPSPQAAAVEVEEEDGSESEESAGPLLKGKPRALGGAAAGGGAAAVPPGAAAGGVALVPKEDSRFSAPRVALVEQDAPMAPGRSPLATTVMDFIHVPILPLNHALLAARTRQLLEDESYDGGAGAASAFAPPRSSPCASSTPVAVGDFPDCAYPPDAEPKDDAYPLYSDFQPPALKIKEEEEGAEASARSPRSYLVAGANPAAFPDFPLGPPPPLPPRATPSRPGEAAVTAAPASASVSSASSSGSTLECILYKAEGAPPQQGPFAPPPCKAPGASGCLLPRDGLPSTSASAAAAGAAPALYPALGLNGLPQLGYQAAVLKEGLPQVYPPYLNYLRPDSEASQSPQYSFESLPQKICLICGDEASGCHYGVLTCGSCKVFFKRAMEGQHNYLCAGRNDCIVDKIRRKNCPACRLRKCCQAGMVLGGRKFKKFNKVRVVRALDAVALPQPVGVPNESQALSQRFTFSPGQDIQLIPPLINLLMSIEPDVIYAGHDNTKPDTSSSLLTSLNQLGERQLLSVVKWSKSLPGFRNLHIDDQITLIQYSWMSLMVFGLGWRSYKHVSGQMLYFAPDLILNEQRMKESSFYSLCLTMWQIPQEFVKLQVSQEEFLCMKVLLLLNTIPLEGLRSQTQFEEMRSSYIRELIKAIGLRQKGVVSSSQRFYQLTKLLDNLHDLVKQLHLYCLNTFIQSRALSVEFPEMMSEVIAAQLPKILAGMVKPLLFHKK

Values joined by “and” are separate entries in the source; they are usually repeats but may differ in a detail not shown here. Equal entries are not always repeated. Records with an inconclusive call do not appear. A structure can be active in one record and inactive in another. Active and inactive are the calls of the source. Unless noted, the call rests on the fitted dose curve.

Among the data in PubChem BioAssay (Tox21) are Potency and outcome values, retold here.

Thyrotropin-releasing hormone receptor (Homo sapiens), sequence (P34981 whole entry, looked up): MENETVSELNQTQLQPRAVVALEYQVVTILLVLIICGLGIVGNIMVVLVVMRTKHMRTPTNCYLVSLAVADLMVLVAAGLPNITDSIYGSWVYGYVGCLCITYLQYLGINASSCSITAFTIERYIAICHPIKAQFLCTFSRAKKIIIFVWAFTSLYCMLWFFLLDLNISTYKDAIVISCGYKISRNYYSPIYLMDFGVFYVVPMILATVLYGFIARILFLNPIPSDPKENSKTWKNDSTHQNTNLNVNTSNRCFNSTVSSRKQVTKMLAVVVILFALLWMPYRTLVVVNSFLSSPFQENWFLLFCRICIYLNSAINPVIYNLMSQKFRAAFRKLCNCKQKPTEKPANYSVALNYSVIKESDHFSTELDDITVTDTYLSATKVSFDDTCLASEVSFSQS
Thyrotropin receptor (Homo sapiens), sequence (P16473 whole entry, looked up): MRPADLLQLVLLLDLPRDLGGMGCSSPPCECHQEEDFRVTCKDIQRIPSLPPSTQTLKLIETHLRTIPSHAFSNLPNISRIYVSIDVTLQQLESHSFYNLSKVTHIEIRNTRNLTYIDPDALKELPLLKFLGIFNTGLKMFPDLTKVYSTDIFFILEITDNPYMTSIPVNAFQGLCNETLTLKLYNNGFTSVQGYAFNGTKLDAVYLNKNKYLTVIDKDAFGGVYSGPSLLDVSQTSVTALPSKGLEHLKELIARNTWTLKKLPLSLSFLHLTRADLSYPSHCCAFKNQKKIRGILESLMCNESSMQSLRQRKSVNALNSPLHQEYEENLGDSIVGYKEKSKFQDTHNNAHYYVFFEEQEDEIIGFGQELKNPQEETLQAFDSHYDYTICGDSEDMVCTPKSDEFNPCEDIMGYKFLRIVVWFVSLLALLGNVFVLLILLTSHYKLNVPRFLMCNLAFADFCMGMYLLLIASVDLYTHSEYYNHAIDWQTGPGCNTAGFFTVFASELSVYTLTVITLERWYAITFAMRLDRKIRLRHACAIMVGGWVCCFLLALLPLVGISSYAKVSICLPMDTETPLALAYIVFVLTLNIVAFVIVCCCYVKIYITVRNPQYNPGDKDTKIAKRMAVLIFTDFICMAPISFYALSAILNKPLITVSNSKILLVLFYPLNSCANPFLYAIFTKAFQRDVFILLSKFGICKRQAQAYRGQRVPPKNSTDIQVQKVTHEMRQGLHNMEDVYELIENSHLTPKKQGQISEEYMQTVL
Estrogen receptor (Homo sapiens), sequence (P03372 whole entry, looked up): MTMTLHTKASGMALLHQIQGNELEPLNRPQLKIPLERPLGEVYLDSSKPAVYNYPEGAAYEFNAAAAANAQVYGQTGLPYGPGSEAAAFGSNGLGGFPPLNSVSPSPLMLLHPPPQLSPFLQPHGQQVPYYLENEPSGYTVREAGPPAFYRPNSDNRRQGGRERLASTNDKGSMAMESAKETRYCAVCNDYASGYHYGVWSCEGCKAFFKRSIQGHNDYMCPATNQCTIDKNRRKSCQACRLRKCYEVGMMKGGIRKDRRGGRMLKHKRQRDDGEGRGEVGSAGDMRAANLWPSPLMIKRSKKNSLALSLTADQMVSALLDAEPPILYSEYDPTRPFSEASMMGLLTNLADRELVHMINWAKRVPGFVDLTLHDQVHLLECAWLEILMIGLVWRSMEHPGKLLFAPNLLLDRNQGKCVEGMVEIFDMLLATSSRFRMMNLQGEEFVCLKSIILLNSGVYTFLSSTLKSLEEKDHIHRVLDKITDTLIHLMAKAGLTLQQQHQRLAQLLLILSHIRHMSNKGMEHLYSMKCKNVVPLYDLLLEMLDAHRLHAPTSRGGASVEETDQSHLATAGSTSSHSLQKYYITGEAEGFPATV
Estrogen receptor beta (Homo sapiens), sequence (Q92731 whole entry, looked up): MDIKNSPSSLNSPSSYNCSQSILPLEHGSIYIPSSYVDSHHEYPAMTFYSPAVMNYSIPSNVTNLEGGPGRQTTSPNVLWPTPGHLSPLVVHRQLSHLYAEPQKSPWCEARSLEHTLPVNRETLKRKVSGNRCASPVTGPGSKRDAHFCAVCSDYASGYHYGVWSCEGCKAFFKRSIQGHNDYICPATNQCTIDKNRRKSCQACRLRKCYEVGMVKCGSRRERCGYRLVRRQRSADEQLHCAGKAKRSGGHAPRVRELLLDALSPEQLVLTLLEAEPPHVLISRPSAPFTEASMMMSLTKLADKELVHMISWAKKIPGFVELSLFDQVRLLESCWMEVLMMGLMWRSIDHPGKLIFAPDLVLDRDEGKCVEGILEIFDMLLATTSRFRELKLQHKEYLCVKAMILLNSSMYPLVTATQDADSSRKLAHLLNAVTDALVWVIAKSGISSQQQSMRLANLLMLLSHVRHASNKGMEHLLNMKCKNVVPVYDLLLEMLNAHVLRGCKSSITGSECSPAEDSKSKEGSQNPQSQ
Androgen receptor (Homo sapiens), sequence (P10275 whole entry, looked up): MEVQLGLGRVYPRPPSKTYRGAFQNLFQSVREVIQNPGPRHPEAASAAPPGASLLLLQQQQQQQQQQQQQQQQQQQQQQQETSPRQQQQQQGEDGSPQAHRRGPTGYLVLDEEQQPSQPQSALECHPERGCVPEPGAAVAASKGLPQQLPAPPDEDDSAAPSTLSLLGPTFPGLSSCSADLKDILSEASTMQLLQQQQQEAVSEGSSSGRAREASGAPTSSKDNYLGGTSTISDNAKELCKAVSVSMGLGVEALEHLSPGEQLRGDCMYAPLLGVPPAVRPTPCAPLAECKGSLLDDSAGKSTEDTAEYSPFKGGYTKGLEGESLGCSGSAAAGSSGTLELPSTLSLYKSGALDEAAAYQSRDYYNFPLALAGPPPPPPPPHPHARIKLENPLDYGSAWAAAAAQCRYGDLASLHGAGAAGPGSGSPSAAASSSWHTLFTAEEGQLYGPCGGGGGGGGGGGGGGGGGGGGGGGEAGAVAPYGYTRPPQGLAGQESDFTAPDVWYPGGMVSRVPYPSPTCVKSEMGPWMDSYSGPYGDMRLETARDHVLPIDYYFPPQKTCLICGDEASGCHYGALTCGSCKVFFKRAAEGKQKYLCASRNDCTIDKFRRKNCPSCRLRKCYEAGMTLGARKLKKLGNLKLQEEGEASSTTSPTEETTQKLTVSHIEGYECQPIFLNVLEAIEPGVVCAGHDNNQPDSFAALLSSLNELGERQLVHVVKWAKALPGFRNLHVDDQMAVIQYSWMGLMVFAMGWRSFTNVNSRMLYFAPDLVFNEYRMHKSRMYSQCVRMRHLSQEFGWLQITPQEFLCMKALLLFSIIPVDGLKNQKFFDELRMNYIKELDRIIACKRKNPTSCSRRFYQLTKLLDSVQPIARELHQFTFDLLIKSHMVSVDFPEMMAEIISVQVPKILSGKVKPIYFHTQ

For `NC(=O)c1ccc(N)nc1`, the Potency entry in assay [1], in [2], in [3], in assay [5], in assay [6] and in assay [7] was “inactive” throughout. For the same compound, the Potency result in [8], in assay [11], in [12], in [14] and in assay [15] was “inactive” each time. For the same compound, the Potency was 48.6 µM (active) in assay [4], 17.2 µM (active) in assay [9] and 21.7 µM (active) in [10]. The compound was classed as inactive in [13].

On to `C[C@@H]1O[C@@H](O[C@@H]2C=C3CC[C@@H]4[C@H](CC[C@]5(C)[C@@H](c6ccc(=O)oc6)CC[C@]45O)[C@@]3(C)CC2)[C@H](O)[C@H](O)[C@H]1O`, for which the Potency is 16.8 µM (active) in [1]; 0.0094 µM (active) in assay [4]; 0.0298 µM (active) in assay [5]; 0.0094 µM (active) in assay [16]; 0.298 µM (active) in assay [18]; 0.0133 µM (active) in [9]. In addition, the Potency result in assay [3], in assay [7], in assay [8], in [14] and in assay [15] was “inactive” each time. Also, the call in [17] was inactive.

For the compound `COc1ccc([N+](=O)[O-])cc1O`, the Potency entry in [1], in assay [3], in assay [4], in [5], in assay [16] and in [6] was “inactive” each time. In addition, the Potency result in assay [18], in [7], in assay [8], in [19], in [10] and in assay [11] was “inactive” in each case. Moreover, the Potency entry in assay [12], in [14] and in [15] was “inactive” throughout. The result in assay [13] was inactive.

`CNC(C)Cc1ccc2c(c1)OCO2` (stereo unspecified): the Potency in [1] was 18.9 µM (active); in assay [19], 75.1 µM (active); in assay [9], 66.9 µM (active). The Potency result in assay [3], in assay [4], in assay [5], in [16], in assay [6] and in [18] was “inactive” each time. In addition, the Potency result in assay [8], in assay [10], in [11], in [14] and in assay [15] was “inactive” throughout. Further, in assay [13], the result was inactive.

As to `FC(Cl)(Cl)Cl`, the Potency result in [1], in [3], in assay [4], in assay [5], in assay [16] and in [18] was “inactive” in each case. For the same compound, the Potency entry in assay [7], in [8], in assay [9], in assay [10], in [11] and in assay [12] was “inactive” each time. Further, the Potency entry in assay [14] and in assay [15] was “inactive” throughout. Besides, the outcome in assay [17] and in assay [13] was inactive.

In the case of `BrCC(Br)c1ccccc1` (stereo unspecified), the Potency result in [1], in assay [3], in assay [4], in [5], in assay [16] and in assay [6] was “inactive” in each case. For the same compound, the Potency entry in [18], in assay [7], in assay [8], in [19], in [9] and in assay [10] was “inactive” in each case. Further, the Potency entry in [11] and in [12] was “inactive” in each case. In addition, the outcome in assay [17] and in assay [13] was inactive.

Turning to `Cc1ccc(OP(=O)(Oc2ccccc2)Oc2ccccc2)cc1`, the Potency in assay [1] is 17.5 µM (active); in assay [2] it was 24.7 µM (active); in assay [4], 31.1 µM (active); in [19], 15.6 µM (active). For the same compound, the Potency entry in assay [3], in assay [5], in assay [6], in [18], in assay [8] and in assay [9] was “inactive” each time. For the same compound, the Potency result in assay [11], in assay [14] and in assay [15] was “inactive” throughout. Besides, the outcome in assay [17] and in [13] was inactive.

Regarding `Cc1cc(N=Nc2ccccc2C)ccc1N`, the Potency was 19.3 µM (active) and inactive in assay [1]; 19.3 µM (active) in [2]; 30.6 µM (active) and 34.4 µM (active) in assay [3]; 27.3 µM (active) in assay [4]; 54.5 µM (active) in assay [16]; 27.3 µM (active) in assay [7]. Further, in assay [19], the Potency was 12.2 µM (active). In addition, the Potency result in assay [5], in assay [8], in assay [9], in [11], in [12] and in assay [14] was “inactive” throughout. In addition, in assay [15], the Potency entry was “inactive”. Also, the result in [17] and in [13] was inactive.
